Results reported in PubChem BioAssay (Tox21).
Where “and” joins values, the source holds several entries; their conditions need not be identical. Equal entries are not always repeated. Results filed as inconclusive are left out. A number with no mark means an inactive call. Calls of active or inactive are those of the source. Unless noted, calls come from the whole dose curve.

Test system: not listed separately
Test: p53 small molecule agonists, cell-based qHTS assay (AID 1963582; active = well fitted activation curve with a large enough effect in the signal ratio in the repeat runs, not every such curve was filed as active; the % refers to the signal ratio)
Settings: HCT-116 p53RE-bla reporter, beta-lactamase FRET ratio, 16 h; series mostly up to 66 µM; activation: at the top concentration
Summary of the method: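 Read-out is beta-lactamase FRET fluorescence after 2 h at room temperature with LiveBLAzer B/G substrate. p53 response element-bla cells were treated 16 h at 37 C with compounds in DMSO, added 5 h after seeding.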
% is set by controls: 0 for no effect and ±100 for the full control effect; potency is the fitted concentration of half-maximal effect.

SMILES | activation | Potency
CCCC/C=C/CCCCO | -1.43% | 
C/C=C1\[C@H]2C=C(C)C[C@]1(N)c1ccc(=O)[nH]c1C2 | 1.12% [at 30.3 µM] | 
CCCCCC(C)OC(=O)COc1ccc(Cl)c2cccnc12 (stereo not drawn) | -3.14% | 
Brc1c(NC2=NCCN2)ccc2nccnc12 | -0.493% [at 30.3 µM] | 
CC1CN(c2ccccc2)NC1=O (stereo not drawn) | -1.78% | 
O=C(NCC(O)CO)c1c(I)c(C(=O)NCC(O)CO)c(I)c(N(CCO)C(=O)CO)c1I (stereo not drawn) | 1.49% [at 30.3 µM] | 
C[C@H]1[C@H](NC(=O)/C(=N/OC(C)(C)C(=O)O)c2csc(N)n2)C(=O)N1S(=O)(=O)O (stereo in doubt) | 1.68% [at 30.3 µM] | 
Oc1ccc2ccccc2c1 |  | inactive
CS(=O)(=O)Nc1ccc([N+](=O)[O-])cc1Oc1ccccc1 |  | inactive
CN(C)CC/C=C1\c2ccccc2COc2ccccc21 | 1.37% [at 30.3 µM] | 
O=C(O)Cc1cc(I)c(Oc2ccc(O)c(I)c2)c(I)c1 |  | 11.5 µM (active)
Cc1c(Nc2ncccc2C(=O)O)cccc1C(F)(F)F | 1.81% [at 30.3 µM] | 
O=C(CS(=O)Cc1ccco1)NC/C=C\COc1cc(CN2CCCCC2)ccn1 (stereo not drawn) | -0.19% [at 30.3 µM] | 
Oc1ccc(N=Nc2ccccc2)cc1 | -4.02% | 
O=S(c1cc(Cl)cc(Cl)c1O)c1cc(Cl)cc(Cl)c1O |  | 17.8 µM (active)
c1ccc2sc(SSc3nc4ccccc4s3)nc2c1 | 0.366% [at 13.5 µM] | 
C=C/C=C/C=C/CCCCC | -3.72% [at 13.5 µM] | 
CC(=O)OCC=C(C)C | -2.09% [at 30.3 µM] | 
NC1=NCC2c3ccccc3Cc3ccccc3N12 (stereo not drawn) | 5.79% [at 30.3 µM] | 

Target: 5-hydroxytryptamine receptor 2A (Homo sapiens) (UniProt P28223)
Sequence (P28223 whole entry, looked up): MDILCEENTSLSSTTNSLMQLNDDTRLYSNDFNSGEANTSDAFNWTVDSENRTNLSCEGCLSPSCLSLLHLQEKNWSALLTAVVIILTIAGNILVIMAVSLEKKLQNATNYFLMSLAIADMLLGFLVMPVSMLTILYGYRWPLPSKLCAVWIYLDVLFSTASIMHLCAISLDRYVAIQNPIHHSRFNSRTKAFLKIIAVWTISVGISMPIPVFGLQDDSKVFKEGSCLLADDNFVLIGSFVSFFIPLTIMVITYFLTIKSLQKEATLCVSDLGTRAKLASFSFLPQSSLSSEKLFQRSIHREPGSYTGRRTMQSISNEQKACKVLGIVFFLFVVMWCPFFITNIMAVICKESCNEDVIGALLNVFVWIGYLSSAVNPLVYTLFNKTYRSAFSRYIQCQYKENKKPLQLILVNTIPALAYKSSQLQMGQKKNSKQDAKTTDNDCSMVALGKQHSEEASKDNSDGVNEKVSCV
Test: 5-hydroxytryptamine receptor 2A (HTR2A) small molecule antagonists, cell-based qHTS assay (AID 1963586); note: nearly all actives have a fitted effect of over 45% in size
Settings: HTR2A-CHO cells, DOI-induced calcium flux, fluorescence; series mostly up to 61.5 µM; activity, negative = inhibition: at the top concentration
Summary of the method: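 CHO cells stably expressing human HTR2A were plated for 18 h at 37 C, then loaded with calcium dye for 1 h. Compounds were preincubated 5 min at room temperature before DOI (4 nM solution) was added. Kinetic fluorescence was read for 3 min.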

SMILES | activity, negative = inhibition | Potency
CC(C)=CC(C)(C)C | 23.8% | 
CCCC/C=C/CCCCO | 22.9% | 
CCCCCC(C)OC(=O)COc1ccc(Cl)c2cccnc12 (stereo not drawn) | -26.1% | 
Cc1ccccc1N=Nc1ccc(N=Nc2c(O)ccc3ccccc23)c(C)c1 | 2.88% [at 28.5 µM] | 
CC1CN(c2ccccc2)NC1=O (stereo not drawn) | 2.01% | 
O=[N+]([O-])c1ccc2ncccc2c1 | -30.3% | 
Oc1ccc(C2(c3ccc(O)c(C4CCCCC4)c3)CCCCC2)cc1C1CCCCC1 | -5.3% | 
Cc1cc(-c2ccc(N=Nc3cc(S(=O)(=O)O)c4ccccc4c3N)c(C)c2)ccc1N=Nc1cc(S(=O)(=O)O)c2ccccc2c1N | 1.77% | 
CO | 13.4% | 
O=C(c1ccccc1)c1ccc(O)cc1O |  | 38.2 µM (active) and 33.4 µM (active)
COC(=O)/C=C/C(C)=C\C=C\C(C)=C\C=C\C=C(C)\C=C\C=C(C)\C=C\C(=O)O | 7.18% | 
Oc1ccc2ccccc2c1 |  | inactive
CCOC(=O)c1ccc(C2CCC(NC[C@H](O)COc3ccc(O)c(NS(C)(=O)=O)c3)CC2)cc1 (stereo partly drawn) | 15.4% | 
CCOC(=O)[C@@H](C)Oc1ccc(Oc2nc3ccc(Cl)cc3o2)cc1 | -13.6% | 
COC(C(=O)O)c1ccccc1 (stereo not drawn) | 2.75% | 
O=C(O)Cc1cc(I)c(Oc2ccc(O)c(I)c2)c(I)c1 | -0.2% | 
Cn1c(N)nc2nc[nH]c2c1=O | 0.678% | 
Cc1c(Nc2ncccc2C(=O)O)cccc1C(F)(F)F | 3.22% [at 28.5 µM] | 
O=C(CS(=O)Cc1ccco1)NC/C=C\COc1cc(CN2CCCCC2)ccn1 (stereo not drawn) | 7.17% [at 28.5 µM] | 
O=P(c1ccccc1)(c1ccccc1)c1ccccc1 | 2.02% | 
CC(C(=O)O)c1ccc2c(c1)[nH]c1ccc(Cl)cc12 (stereo not drawn) | -19.7% [at 28.5 µM] | 
CCCCCCOC(=O)c1ccccc1 | 1.97% | 
O=C(O)CCCCCCCCCCCBr | -23.8% | 
CC(=O)OCC=C(C)C | 0.0256% [at 28.5 µM] | 
